Reference: the supplement of paper PMC11732987, “Enantioselective OTUD7B fragment discovery through chemoproteomics screening and high-throughput optimisation” (Communications Chemistry, 2025)

What was measured:
Assay in all cases: log2 ratio of Biotin-Ahx-Ub-VS probe labelling (compound/DMSO); higher = less target engagement, active = hit call of the paper (q ≤ 0.05, log2 ratio ≤ -1)
Conditions in all cases: treatment time: 3 h
[1] = compound: CCC1N(CCc2sccc12)C(=O)CCl
Outline: (§1)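 HEK293T lysate (495 µg per sample, in Tris/CHAPS/IGEPAL buffer with protease inhibitors) was exposed in triplicate to compound at 50 or 200 µM, or to DMSO, for 3 h, then to Biotin-Ahx-Ub-VS (0.5 µM final) for 1 h. The labelled DUBs were enriched on NeutrAvidin, digested with LysC and trypsin, and analysed by diaPASEF LC-MS/MS. Average base-two log ratios of compound over DMSO came from median-normalised label-free quantities by unpaired t-test. Only proteins with at least 2 unique peptides were used.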

[2] = compound: CN1c2ccccc2C(CS1(=O)=O)NC(=O)CCl
Outline: as §1

[3] = compound: Cl.ClCC(=O)N1CCc2ncncc2C1
Outline: as §1

[4] = compound: Cl.Cn1ncc2C(CCCc12)NC(=O)CCl
Outline: as §1

[5] = compound: ClCC(=O)NC1CCOc2ccccc12
Outline: as §1

[6] = compound: ClCC(=O)NC1CCCc2ccccc12
Outline: (§2)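 These values are averaged ratios of compound to vehicle, tested by unpaired t-test. HEK293T lysate (495 µg per sample) was preincubated in triplicate with compound across a concentration series or vehicle for 3 h and then with Biotin-Ahx-Ub-VS at 0.5 µM final for 1 h. Deubiquitinases carrying the probe were NeutrAvidin-enriched, digested with LysC and trypsin, and measured by diaPASEF LC-MS/MS. Ratios are expressed as log2 from global-median-normalised Spectronaut label-free quantities, and only proteins with two or more unique peptides were included.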

[7] = compound: ClCC(=O)N[C@@H]1CCCc2ccccc12
Outline: as §2

[8] = compound: ClCC(=O)N[C@H]1CCCc2ccccc12
Outline: as §2

[9] = compound: CCC1N(CCc2cc(OC)c(Cl)cc12)C(=O)CCl
Outline: as §1

[10] = compound: CCCC1N(CCc2cc(OC)c(OC)cc12)C(=O)CCl
Outline: as §1

Measured: log2 ratio of Biotin-Ahx-Ub-VS probe labelling

OTUD4 (UniProt Q01804)
UniProt Q01804, sequence (Q01804 whole entry): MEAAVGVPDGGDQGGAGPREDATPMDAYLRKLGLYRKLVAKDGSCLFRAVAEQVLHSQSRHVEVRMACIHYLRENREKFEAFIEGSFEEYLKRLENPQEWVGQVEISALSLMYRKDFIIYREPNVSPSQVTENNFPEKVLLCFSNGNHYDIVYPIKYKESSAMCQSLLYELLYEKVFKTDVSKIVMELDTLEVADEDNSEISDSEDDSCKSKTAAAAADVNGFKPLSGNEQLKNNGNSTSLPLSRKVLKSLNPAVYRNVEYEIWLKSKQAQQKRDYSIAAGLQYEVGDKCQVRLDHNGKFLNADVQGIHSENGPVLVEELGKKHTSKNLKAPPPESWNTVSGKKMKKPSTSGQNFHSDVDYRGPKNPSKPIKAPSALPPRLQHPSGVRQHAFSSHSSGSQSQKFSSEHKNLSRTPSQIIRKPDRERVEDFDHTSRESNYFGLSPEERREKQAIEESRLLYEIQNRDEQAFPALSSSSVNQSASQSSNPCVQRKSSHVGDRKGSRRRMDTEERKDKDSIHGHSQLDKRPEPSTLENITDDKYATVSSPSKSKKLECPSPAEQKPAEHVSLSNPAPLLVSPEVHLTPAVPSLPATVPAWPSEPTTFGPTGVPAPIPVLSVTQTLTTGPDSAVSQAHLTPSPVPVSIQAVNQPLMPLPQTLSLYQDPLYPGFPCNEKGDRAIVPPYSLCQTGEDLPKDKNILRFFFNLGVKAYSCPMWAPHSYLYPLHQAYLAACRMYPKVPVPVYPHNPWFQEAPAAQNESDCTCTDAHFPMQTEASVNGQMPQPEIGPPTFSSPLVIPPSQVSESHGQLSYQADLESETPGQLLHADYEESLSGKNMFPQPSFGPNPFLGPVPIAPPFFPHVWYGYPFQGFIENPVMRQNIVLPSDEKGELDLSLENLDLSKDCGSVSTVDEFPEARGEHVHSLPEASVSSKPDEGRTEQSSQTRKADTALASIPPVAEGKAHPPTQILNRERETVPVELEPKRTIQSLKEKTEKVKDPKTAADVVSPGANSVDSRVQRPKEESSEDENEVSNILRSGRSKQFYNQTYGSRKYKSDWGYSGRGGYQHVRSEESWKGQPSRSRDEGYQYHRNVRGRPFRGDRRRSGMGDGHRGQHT
inactive: [1]; compound concentration: 50uM -0.293 | [1]; compound concentration: 200uM -0.576 | [2]; compound concentration: 50uM -0.595 | [3]; compound concentration: 50uM -0.152 | [3]; compound concentration: 200uM -0.671 | [4]; compound concentration: 50uM -0.813 | [5]; compound concentration: 50uM -0.624 | [6]; compound concentration: 0.78uM -0.158 | [6]; compound concentration: 1.56uM -0.085 | [6]; compound concentration: 3.13uM -0.223 | [6]; compound concentration: 6.25uM -0.319 | [6]; compound concentration: 12.5uM -0.411 | [6]; compound concentration: 25uM -0.655 | [7]; compound concentration: 0.78uM -0.206 | [7]; compound concentration: 1.56uM -0.14 | [7]; compound concentration: 3.13uM -0.152 | [7]; compound concentration: 6.25uM -0.172 | [7]; compound concentration: 12.5uM -0.352 | [7]; compound concentration: 25uM -0.535 | [7]; compound concentration: 50uM -0.958 | [8]; compound concentration: 0.78uM -0.176 | [8]; compound concentration: 1.56uM -0.178 | [8]; compound concentration: 3.13uM -0.176 | [8]; compound concentration: 6.25uM -0.252 | [8]; compound concentration: 12.5uM -0.529 | [8]; compound concentration: 25uM -0.893 | [9]; compound concentration: 50uM -0.491 | [10]; compound concentration: 50uM -0.395 | [10]; compound concentration: 200uM -0.505
active: [2]; compound concentration: 200uM -1.51 | [4]; compound concentration: 200uM -1.46 | [5]; compound concentration: 200uM -1.33 | [6]; compound concentration: 50uM -1.21 | [6]; compound concentration: 100uM -1.92 | [6]; compound concentration: 200uM -2.86 | [7]; compound concentration: 100uM -1.39 | [7]; compound concentration: 200uM -2.13 | [8]; compound concentration: 50uM -1.41 | [8]; compound concentration: 100uM -2.07 | [8]; compound concentration: 200uM -2.61 | [9]; compound concentration: 200uM -1.4

USP7 (UniProt Q93009)
UniProt Q93009, sequence (Q93009 whole entry, looked up): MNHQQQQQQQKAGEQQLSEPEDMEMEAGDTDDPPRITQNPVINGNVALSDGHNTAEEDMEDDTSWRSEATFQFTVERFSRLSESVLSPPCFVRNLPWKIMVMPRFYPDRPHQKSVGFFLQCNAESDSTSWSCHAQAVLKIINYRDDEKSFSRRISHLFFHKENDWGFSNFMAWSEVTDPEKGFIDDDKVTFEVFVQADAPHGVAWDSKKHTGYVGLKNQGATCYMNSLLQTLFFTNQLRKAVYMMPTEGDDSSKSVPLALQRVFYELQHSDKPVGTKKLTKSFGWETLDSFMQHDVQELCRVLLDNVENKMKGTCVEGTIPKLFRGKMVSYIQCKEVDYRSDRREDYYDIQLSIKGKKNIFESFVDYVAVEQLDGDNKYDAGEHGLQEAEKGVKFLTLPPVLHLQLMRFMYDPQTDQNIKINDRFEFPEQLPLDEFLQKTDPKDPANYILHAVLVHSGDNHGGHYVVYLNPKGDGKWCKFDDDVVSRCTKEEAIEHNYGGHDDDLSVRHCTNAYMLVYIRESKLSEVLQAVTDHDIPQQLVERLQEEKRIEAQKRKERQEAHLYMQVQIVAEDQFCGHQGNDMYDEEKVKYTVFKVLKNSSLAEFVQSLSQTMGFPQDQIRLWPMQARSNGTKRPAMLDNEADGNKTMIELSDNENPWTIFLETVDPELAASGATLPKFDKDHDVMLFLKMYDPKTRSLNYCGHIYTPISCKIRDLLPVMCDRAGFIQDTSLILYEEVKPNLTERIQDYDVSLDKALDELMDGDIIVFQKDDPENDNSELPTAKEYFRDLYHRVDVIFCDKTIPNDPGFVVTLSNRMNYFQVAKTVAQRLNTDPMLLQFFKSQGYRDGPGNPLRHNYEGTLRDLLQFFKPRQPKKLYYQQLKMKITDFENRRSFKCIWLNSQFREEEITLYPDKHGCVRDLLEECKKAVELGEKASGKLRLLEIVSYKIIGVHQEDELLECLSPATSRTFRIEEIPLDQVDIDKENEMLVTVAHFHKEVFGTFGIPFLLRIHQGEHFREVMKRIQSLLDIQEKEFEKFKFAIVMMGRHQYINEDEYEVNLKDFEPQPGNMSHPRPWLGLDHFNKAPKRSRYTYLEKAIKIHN
inactive: [1]; compound concentration: 50uM -0.421 | [2]; compound concentration: 50uM -0.133 | [2]; compound concentration: 200uM -0.121 | [3]; compound concentration: 50uM -0.0285 | [3]; compound concentration: 200uM -0.558 | [4]; compound concentration: 50uM 0.09 | [4]; compound concentration: 200uM -0.0475 | [5]; compound concentration: 50uM -0.0159 | [5]; compound concentration: 200uM -0.18 | [6]; compound concentration: 0.78uM -0.0291 | [6]; compound concentration: 1.56uM 0.0294 | [6]; compound concentration: 3.13uM -0.0887 | [6]; compound concentration: 6.25uM -0.0846 | [6]; compound concentration: 12.5uM -0.0893 | [6]; compound concentration: 25uM -0.157 | [6]; compound concentration: 50uM -0.0846 | [6]; compound concentration: 100uM -0.00996 | [6]; compound concentration: 200uM -0.173 | [7]; compound concentration: 0.78uM -0.245 | [7]; compound concentration: 1.56uM -0.104 | [7]; compound concentration: 3.13uM -0.126 | [7]; compound concentration: 6.25uM -0.0886 | [7]; compound concentration: 12.5uM -0.122 | [7]; compound concentration: 25uM -0.125 | [7]; compound concentration: 50uM -0.161 | [7]; compound concentration: 100uM -0.145 | [7]; compound concentration: 200uM -0.261 | [8]; compound concentration: 0.78uM -0.0919 | [8]; compound concentration: 1.56uM -0.155 | [8]; compound concentration: 3.13uM -0.109 | [8]; compound concentration: 6.25uM 0.00463 | [8]; compound concentration: 12.5uM -0.0828 | [8]; compound concentration: 25uM -0.0804 | [8]; compound concentration: 50uM -0.017 | [8]; compound concentration: 100uM -0.124 | [8]; compound concentration: 200uM -0.255 | [9]; compound concentration: 50uM -0.321 | [10]; compound concentration: 50uM -0.397
active: [1]; compound concentration: 200uM -1.24 | [9]; compound concentration: 200uM -1.17 | [10]; compound concentration: 200uM -1.18
